High-throughput results: PubChem BioAssay, several laboratories
Shown are actives, neighbours in structure and some others; about 32% of the full set was active somewhere.
CYP2C19 activ – human CYP2C19 activators, primary screen, biochemical, luminescence. recombinant CYP2C19, luciferin-H EGE luminescence; hits give high values; 0 = fully inhibited enzyme, 1 = untreated enzyme. 96,000 tested, under 10 active. activation factor at 5 µM;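 active = activation factor of at least 2 at 5 µM in the primary screen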;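 also: 0 = wells with 2.5 mM tranylcypromine and 1 = vehicle-only wells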
Target sequence (P33261 whole entry, looked up): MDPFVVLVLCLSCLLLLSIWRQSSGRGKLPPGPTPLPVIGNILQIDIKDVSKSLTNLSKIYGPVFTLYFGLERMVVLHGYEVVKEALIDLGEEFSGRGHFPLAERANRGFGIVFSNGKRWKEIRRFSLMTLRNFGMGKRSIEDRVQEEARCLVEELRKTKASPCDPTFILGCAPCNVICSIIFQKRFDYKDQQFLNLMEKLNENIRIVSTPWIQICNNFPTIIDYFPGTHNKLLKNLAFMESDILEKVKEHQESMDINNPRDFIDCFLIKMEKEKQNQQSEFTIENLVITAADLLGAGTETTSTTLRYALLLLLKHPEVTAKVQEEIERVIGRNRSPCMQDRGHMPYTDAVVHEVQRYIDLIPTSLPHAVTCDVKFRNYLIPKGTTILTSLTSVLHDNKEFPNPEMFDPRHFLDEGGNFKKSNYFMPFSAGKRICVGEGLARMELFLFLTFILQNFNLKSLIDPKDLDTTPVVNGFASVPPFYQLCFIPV
PostGolgi ctrl – growth inhibition of yeast control strain, primary screen, counter-screen for post-Golgi transport modulator project. efflux-deficient yeast background strain, growth absorbance A615, 16 h. inhibition, % at 10 µM. hit rate 5% among 98,000
CYP2C19 inhib – blockers of cytochrome P450 2C19 activity – biochemical, luminescence, ADME assay, primary screen; P33261; CYP2C19 Supersomes, luciferin-H EGE luminescence, 30 min; inhibition, % at 5 µM; hit rate 21% among 96,000; AID 778, 2007;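 active = CYP2C19 inhibition above a set limit at 5 µM in the primary screen, cut at about 50% in these data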;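 also: plate controls were negative control wells for no effect and 2.5 mM tranylcypromine positive control for full effect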
CYP2C9 inhib – blockers of cytochrome P450 2C9 activity – biochemical, luminescence, ADME assay, primary screen; P11712; CYP2C9 Supersomes, luciferin-H conversion; inhibition, % at 5 µM; hit rate 20% among 96,000;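 active = blocking of liver enzyme CYP2C9 beyond about 50% at 5 µM, limit read from the data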
PostGolgi yeast – phenotypic screen on post-Golgi transport, primary screen. AID 739, 2007. hit rate 0.9% among 98,000. post-Golgi transport phenotypic cell assay. inhibition, % at 10 µM;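 also: yeast cells grown in 1536-well plates; yeast grown about 18 h at 30C before absorbance read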
CYP2C9 activ – human CYP2C9 activators, primary screen, biochemical, luminescence | recombinant CYP2C9, luciferin-H conversion; hits give high values; factor 1 = untreated enzyme, 0 = blocked | activation factor at 5 µM | hit rate 1.4% among 96,000 | AID 1024, 2008;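 active = activation factor of 2 or more for CYP2C9 at a 5 µM dose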;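 also: 0 = sulfaphenazole-blocked wells and 1 = vehicle-only wells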
* hit, by the source's call; . = not tested or not shown. Rule as the data show it, unless noted: active = inhibition above about 30%; inactive = the rest.

SMILES	CYP2C19 activ	PostGolgi ctrl	CYP2C19 inhib	CYP2C9 inhib	PostGolgi yeast	CYP2C9 activ
Cn1c(SCC(=O)N2CCCc3ccccc32)nnc1-c1cccs1	0.5	-4.7	46.9	7.2	1.1	0.9
COc1cc2c(cc1NC(=O)c1ccncc1)oc1ccccc12	0.4	15.6	57.5*	90.7*	1.8	0.1
Clc1cccc(Cl)c1/C=C/c1nc2ccccc2[nH]1	0.7	65.9*	32.0	84.3*	8.3	0.2
COC(=O)c1c(N2C(=O)CCC2=O)sc2c1CCCC2	1	-4.6	-1.8	-3.9	0.2	1
CCCCC(c1nnnn1CC1CCCO1)N1CCN(c2nc3ccccc3s2)CC1 (stereo not given)	0.3	8.2	69.5*	76.3*	-9.9	0.2
CCCC(=O)Nc1ccccc1N1CCN(C(=O)C(C)C)CC1	1.1	8.7	-5.0	-19.6	1.6	1.2
CCCN(CCC)C(=O)Cn1c(=O)n(CCCCC(=O)NC2CCCC2)c(=O)c2ccccc21	0.8	11.3	19.4	46.2	7.1	0.5
CCc1cc2cc3c(cc2nc1SCC(=O)Nc1cc(C)on1)OCO3	1.1	-2.9	-14.7	-23.1	-2.2	1.2
Cn1c(C(=O)N2CCN(C(=O)c3ccco3)CC2)cc2c(=O)n3ccccc3nc21	0.6	6.6	39.9	6.4	0.0	0.9
Cc1ccc(NS(C)(=O)=O)c(C(=O)c2ccccc2)c1	0.3	0.5	69.9*	29.2	-0.7	0.7
COCCn1c(SC(C)C(=O)Nc2ncc(Cl)cc2Cl)nc2ccccc21 (stereo not given)	0.3	13.7	68.2*	13.6	1.1	0.9
O=C(Nc1cn(-c2ccccc2)nc1-c1cccs1)c1ccco1	0.6	7.6	37.0	35.2	17.7	0.6
COc1cccc(/C=N\NC(=O)c2sc(N)nc2C)c1OC	1	5.7	3.5	2.3	-2.4	1
COc1ccc(C(=O)c2sc(NC(C)C)nc2N)cc1OC	0.1	1.8	86.3*	7.7	0.8	0.9
O=C1C2C3CCC(C3NCc3ccccc3)C2C(=O)N1Cc1ccccc1 (stereo not given)	0.7	21.4	33.2	23.5	-8.1	0.8
COc1ccccc1C1C2C(=O)N(c3ccccc3)C(=O)C2ON1c1ccccc1 (stereo not given)	0.2	13.7	76.8*	86.1*	-5.4	0.1
CN(C)c1cc[nH]c(=O)c1C#N	1.1	-0.9	-5.8	-7.3	-1.6	1.1
Cc1occc1C(=O)NCCc1ccc(Cl)cc1	0.4	15.2	57.2*	6.2	7.3	0.9
Fc1ccc2c(Cl)c(-c3nnc(-c4cccs4)o3)sc2c1	1.1	-10.9	-8.3	-15.4	-3.9	1.2
O=C(NCc1cccs1)C1CCN(S(=O)(=O)c2cccc3nsnc23)CC1	0.9	-7.7	14.6	-153.1	-8.8	2.5*
CC(C)NC(=O)c1cc2nc(-c3ccco3)cc(C(F)(F)F)n2n1	1	8.0	3.3	8.1	8.4	0.9
CCOc1ccccc1OCCOc1ccc(F)cc1	0.4	-3.3	56.7*	-9.4	-1.8	1.1
O=C(Cn1nnc2ccccc21)N1CCCCC1	0.8	-8.9	20.5	3.7	-6.3	1
COc1ccccc1C(=O)Nc1ccc2c(c1)nc1n2CCSC1	0.8	8.8	17.8	-97.2	-3.7	2*
CC(=O)c1c(C)[nH]c(C(=O)N2c3ccccc3CC2C)c1C (stereo not given)	0.2	5.4	77.3*	78.0*	0.8	0.2
SMILES	CYP2C19 activ	PostGolgi ctrl	CYP2C19 inhib	CYP2C9 inhib	PostGolgi yeast	CYP2C9 activ
CC(=O)c1cn(CC(=O)NCc2ccc3c(c2)OCO3)c2ccccc12	.	3.2	.	.	-1.0	.
COc1cccc(/C=N/NC(=O)CO/N=C(\C)c2cccs2)c1OC	0.7	-2.1	28.3	5.1	-0.8	0.9
CC1CN(Cc2ccc(C#N)cc2Cl)CC(C)O1 (stereo not given)	1	15.4	-2.9	1.4	-3.3	1
CCc1ccc(NC(=O)CNS(=O)(=O)c2c(C)noc2C)cc1	0.6	9.4	37.1	50.7*	-3.3	0.5
O=C(Oc1cccc(NC(=O)c2ccccc2Cl)c1)c1ccc([N+](=O)[O-])cc1	0.9	14.7	13.1	25.3	9.9	0.7
CC(Sc1nc2ccccc2o1)C(=O)O (stereo not given)	0.9	-1.0	12.3	14.8	6.9	0.9
Cc1cc(C)n(C(=O)c2ccc(C)c(S(=O)(=O)N3CCCCC3)c2)n1	0.1	8.4	91.2*	90.8*	6.8	0.1
Cc1cccc(C)c1NC(=S)N1CCC(N(C)CC2CCCO2)CC1 (stereo not given)	1.1	3.6	-5.3	10.5	4.8	0.9
COc1ccc(OC)c(N=c2ssnc2Cl)c1	0.4	5.3	63.7*	94.3*	-5.0	0.1
O=C(OCc1ccc(COC(=O)c2ccccn2)cc1)c1ccccn1	1	1.5	4.8	21.4	2.4	0.8
O=C(NC1CCCCC1)N(Cc1cc2cc3c(cc2[nH]c1=O)OCCO3)C1CCCCC1	0.5	-2.9	46.9	75.1*	4.8	0.2
CC1=CC(C)(C)Nc2ccc(OC(=O)C(C)N3C(=O)c4ccccc4C3=O)cc21 (stereo not given)	0.6	-1.7	35.6	87.4*	16.4	0.1
COc1ccc(Cn2nnnc2C(C(C)C)N2CCN(c3ccccc3OC)CC2)cc1 (stereo not given)	0.1	28.7	92.2*	97.3*	-3.7	0
Cc1ccc(C(=O)CC2(O)C(=O)N(Cc3ccccc3)c3ccccc32)o1 (stereo not given)	0.7	10.8	30.6	-17.0	0.3	1.2
Cc1ccccc1[C@@H]1C(C#N)=C(N)S[C@H]1C(=O)c1ccccc1	0	21.3	100.1*	98.3*	5.0	0
CCN1C(=O)/C(=C/c2cccs2)N(C)C1=S	0.3	17.7	67.1*	50.7*	-3.3	0.5
O=C(O)CCc1ccc(S(=O)(=O)NCCc2ccccc2)cc1	1.2	5.0	-16.5	1.5	-2.5	1
CCN(CCCNC(=O)C1CCN(S(=O)(=O)N2CCOCC2)CC1)c1cccc(C)c1	0.9	-4.5	13.8	12.1	9.7	0.9
CCc1cccc(NC(=O)Cn2cccc2)c1	0.7	9.8	29.8	-97.5	-3.2	2*
COc1cc(C(=O)NCCOc2cccc(C)c2)c(Br)c(OC)c1OC	0.5	13.6	51.7*	-19.1	-5.5	1.2
O=C(CS(=O)c1cccc(Cl)c1)Nc1ccccc1Cl (stereo not given)	0.4	10.8	59.7*	-161.6	-0.6	2.6*
